Data: PubChem BioAssay (EPA / NIEHS)
Inconclusive results are not listed. Calls of active or inactive are those of the source. How the source made its calls: active means hit-call score of the fitted dose curve at least 0.9, where 1 is the maximum; inconclusive means response in the unintended direction; inactive means score below 0.9.

Experiment: Tanguay_ZF_120hpf_NC_legacy: (Legacy) Oregon State University Tanguay Lab 120 Hour Post-fertilization zebrafish Assay for Notochord and Tail Malformation (AID 2283656)
Method: Tanguay_ZF_120hpf_legacy is a whole embryo, multiplexed endpoint assay using zebrafish larvae exposed for 120 hours post fertilization on a 96-well plate.Tanguay_ZF_120hpf_NC_legacy is one of one assay component(s) measured or calculated from the Tanguay_ZF_120hpf_legacy assay. It is designed to make measurements of zebrafish development as detected with brightfield microscopy of developing zebrafish embryos.Data from the assay component Tanguay_ZF_120hpf_NC_legacy was analyzed into 1 assay endpoints. This assay endpoint, Tanguay_ZF_120hpf_NC_legacy, was analyzed in the positive analysis fitting direction relative to DMSO as the negative control and baseline of activity. Using a type of morphology reporter, gain-of-signal activity can be used to understand changes in developmentals as they relate to the whole embryo. To generalize the intended target to other relatable targets, this assay endpoint is annotated to the zebrafish development intended target family, where the subfamily is embryonic notochord morphogenesis.
Zebrafish husbandry: Tropical 5D wild-type adult zebrafish were housed in at an approximate density of 1000 per 100 gallon tank at the Sinnhuber Aquatic Research Laboratory, Oregon State University, Corvallis, OR. Each tank was kept at standard laboratory conditions of 28C on a 14-h light/10-h dark photoperiod in fish water consisting of reverse osmosis water supplemented with a commercially available salt (Instant Ocean). Spawning funnels were placed into the tanks the night prior, and embryos were collected and staged. To increase bioavailability, the chorion was enzymatically removed using pronase (63.6mg/ml, >/= 3.5U/mg, Sigma-Aldrich: P5147) at 4 hours post fertilization (hpf) using a custom automated dechorionator.Chemical exposures: Six hpf dechorionated embryos were placed 1 embryo per well in a 96-well plate prefilled with 90 ul of EM using automated embryo placement systems (AEPS). Ten microliters of each row of dilution plate 2 was added to 2 exposure plates. The final DMSO concentration used was 0.64% (vol/vol). Thirty-two embryos were also exposed to 5uM trimethyltin chloride (positive control). Plates were sealed to prevent evaporation and foil covered to reduce light exposure and kept in a 28C incubator. Embryos were statically exposed until 120 hpf. At 24 hpf, embryos were assessed for photomotor response using a custom photomotor response analysis tool (PRAT) and for developmental toxicity endpoints (MO24: mortality at 24 hpf, DP: developmental progression, SM: spontaneous movement, and NC: notochord distortion). At 120 hpf, locomotor activity was measured using Viewpoint Zebralab and assessed for 18 endpoints. Zebrafish acquisition and analysis program (ZAAP), a custom program designed to inventory, acquire, and manage zebrafish data, was used to collect developmental endpoints as either present or absent (i.e., binary responses were recorded). If mortality occurred for an embryo (at either 24 or 120 hpf), the non-mortality endpoints were not measured.

Compound | outcome
CCN1CCC2(CC1)COc1cc3c(cc12)N(C(=O)c1ccc(-c2ccc(-c4nnc(C)o4)cc2C)cc1)CC3 | inactive
CC(C)(C)CC(C)(C)c1ccc(O)cc1 | inactive
Oc1cccc2cccnc12 | inactive
CC12CC1(C)C(=O)N(c1cc(Cl)cc(Cl)c1)C2=O (stereo unspecified) | inactive
ClC1(Cl)C2(Cl)C3(Cl)C4(Cl)C(Cl)(Cl)C5(Cl)C3(Cl)C1(Cl)C5(Cl)C24Cl (stereo unspecified) | inactive
O=C1C2(Cl)C3(Cl)C4(Cl)C(Cl)(Cl)C5(Cl)C3(Cl)C1(Cl)C5(Cl)C24Cl (stereo unspecified) | inactive
CCC(=O)C(CC(C)N(C)C)(c1ccccc1)c1ccccc1 (stereo unspecified) | inactive
ClCC(Cl)CCl | inactive
CCCCCCCCc1ccc(O)cc1 | inactive
O=C(O)C(F)(F)C(F)(F)C(F)(F)C(F)(F)C(F)(F)C(F)(F)F | inactive
CC(=O)[O][Hg][c]1ccccc1 | inactive
C=CC(=O)OCCCCCC(C)C | inactive
O=c1[nH]c(=O)[nH]c(=O)[nH]1 | inactive
O=C(O)C(F)(F)C(F)(F)C(F)(F)C(F)(F)C(F)(F)C(F)(F)C(F)(F)C(F)(F)C(F)(F)C(F)(F)F | inactive
COc1cc(-c2ccc(N)c(OC)c2)ccc1N | inactive
CN(C)N=O | inactive
NC(=O)O | inactive
O=[N+]([O-])c1ccc(O)c([N+](=O)[O-])c1 | inactive
CCOP(=S)(OCC)SCSP(=S)(OCC)OCC | inactive
C[C@]12CCC(=O)C[C@@H]1CC[C@@H]1[C@@H]2CC[C@]2(C)[C@@H](O)CC[C@@H]12 | inactive
Cc1ccccc1N | inactive
O=C(Nc1ccc2[nH]ccc2c1)c1cc2cc(F)ccc2n1Cc1cccc(F)c1 | inactive
CCOP(=S)(OCC)Oc1nc(Cl)c(Cl)cc1Cl | inactive
O=C(O)C(Cl)(Cl)Cl | inactive
CC(C)(C)c1cc(O)ccc1O | inactive
C=C(C)C(=O)[O][Sn]([CH2]CCC)([CH2]CCC)[CH2]CCC | inactive
